# An excerpt weighted towards active compounds, which were near 4.8% of everything screened.
# NR1D1 modulator: modulators of human Rev-erb alpha DNA binding | P20393 | Rev-erbα–FITC-DNA binding, fluorescence polarization, 90 min | activity, % at 10 µM | actives 0.79% (n = 370,000) | AID 1259318;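 active = activity above about 14%, limit read from the data; passing the limit was not always enough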;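 note: 0% = DMSO wells with 35 nM protein and 100% = DMSO wells with 750 nM protein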
# hcDAF12 agonist: activates DAF-12 receptor from parasite H. contortus; actives 1.4% (n = 370,000); activation, % at 6.8 µM; HEK293 hcDAF-12 lit1-tk-luc reporter, luminescence; 0% DMSO, 100% Δ7-dafachronic acid; AID 652067;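 active = activation above the mean of all tested compounds plus 3 SD, cut at about 5.5% in these data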;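 note: 100% = response to 3 µM Δ7-dafachronic acid high control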
# ssDAF-12 act: activators of S. stercoralis DAF-12 nuclear receptor; HEK293 ssDAF-12/GRIP1 lit1-tk-luc reporter, luminescence; % of 3 µM dafachronic acid response; activation, % at 6.8 µM; actives 1% (n = 370,000); AID 652126;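 active = activation above the mean over all tested compounds plus 3 SD, cut at about 0.9% in these data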;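 note: 0% = DMSO-only wells and 100% = 3 µM delta7-dafachronic acid wells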
# DAX1 inh-1: inhibitors of human orphan nuclear receptor DAX1 (NR0B1); P51843; HEK293 Gal4-DAX1 luciferase reporter, luminescence; inhibition, % at 6.75 µM; actives 0.99% (n = 340,000);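 active = inhibition above the mean over all tested compounds plus 3 SD, cut at about 4.2% in these data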;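 note: 0% = DAX1-transfected cells with DMSO and 100% = empty-vector control cells with DMSO; inhibition shows as a rise in luminescence from relieved DAX1 repression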
# Target sequence (P51843 207-470 limits assumed): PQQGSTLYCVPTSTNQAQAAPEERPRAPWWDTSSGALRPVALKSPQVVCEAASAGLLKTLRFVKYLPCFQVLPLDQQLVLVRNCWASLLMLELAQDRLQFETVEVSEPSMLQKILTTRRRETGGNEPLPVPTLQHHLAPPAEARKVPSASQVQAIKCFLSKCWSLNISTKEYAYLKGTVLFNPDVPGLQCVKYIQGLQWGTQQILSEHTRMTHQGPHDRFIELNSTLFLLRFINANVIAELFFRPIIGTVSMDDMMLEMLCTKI
# hgDAF12 agonist: activates the H. glycines DAF-12 receptor ligand-binding domain. HEK293 GAL4-hgDAF12 UAS-luciferase reporter, agonist luminescence; normalized to butyrate control. activation, % at 6.8 µM. actives 1.8% (n = 370,000). AID 687014;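 active = activation above a cutoff set at the mean of all screened compounds plus 3 SD, cut at about 10% in these data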;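 note: 0% = DMSO wells and 100% = sodium butyrate wells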
# DAX1 inh-2: blocks DAX1 repression of SF-1 activated StAR promoter; HEK293T StAR-luciferase reporter, SF-1/DAX-1 repression relief; inhibition, % at 6.8 µM; actives 1.1% (n = 370,000);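 active = inhibition above the mean over all tested compounds plus 3 SD, cut at about 3.6% in these data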;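 note: 0% = DAX-1 cells with DMSO and 100% = cells lacking DAX-1 with DMSO; higher inhibition means more luminescence from relief of DAX-1 repression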
# Rev-erbA confirm: confirmation of modulators of human Rev-erb alpha DNA binding; shares compounds with NR1D1 modulator; Rev-erb alpha FITC-DNA binding, fluorescence polarization, 90 min; activation, % at 25 µM; actives 61% (n = 3,000);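 active = activation at or above a set limit, or at least 3 SD above the negative control mean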;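 note: 0% = 35 nM protein with DMSO and 100% = 750 nM protein high control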
# RORg counter: counter-screen for Rev-erb alpha modulators: RORgamma DNA binding; shares compounds with NR1D1 modulator; purified RORgamma protein-FITC-DNA binding, fluorescence polarization; IC50, µM; actives 8% (n = 910);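 active = Compounds whose fitted half-maximal concentration for disrupting protein-DNA binding is below 10 micromolar; the record names Rev-erb in its text, so the target is in doubt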
# Numbers without * were called inactive; i = inactive; / = no result shown.
SMILES,NR1D1 modulator,hcDAF12 agonist,ssDAF-12 act,DAX1 inh-1,hgDAF12 agonist,DAX1 inh-2,Rev-erbA confirm,others
Cc1ccc(-n2c(Cc3cccn3C)nnc2SCC(=O)NCc2ccco2)cc1,-5,-1,-1,-1,2,1,/,
Cc1ccc2nsnc2c1NC(=O)Cc1ccc(Cl)cc1,51*,-1,-1,0,-1,0,13,
CCOC(=O)CSc1nc(N)c(C#N)c(-c2ccc(OCC)cc2)c1C#N,56*,-2,-2,-1,0,-1,29*,
CCOC(=O)c1sc2nc(C(C)C)c3c(c2c1N)CC(C)(C)OC3,23*,-2,-1,-1,-2,-1,2,
CCc1cc2cc(C)c(C)cc2nc1SCC(=O)Nc1cc(C)on1,36*,0,0,0,-2,0,2,
O=C(OCc1ccc([N+](=O)[O-])cc1)c1ccc2ccccc2n1,5,4,-1,-2,0,0,/,
CCn1cc(C(=O)OCC(=O)Nc2cccc(Cl)c2Cl)c(=O)c2ccc(C)nc21,43*,-2,-1,/,3,1,19*,
COCCNc1nc2sc3c(c2c(=O)n1Cc1ccco1)CCCCC3,49*,-1,-1,0,8,1,23*,
COc1ccc(Cl)cc1C(=O)Nc1ccc(Br)c(C)n1,28*,2,0,0,-3,0,4,
CN(C)CCCNc1cc(C(C)(C)C)nc2c(-c3ccc(Cl)cc3)cnn12,-1,0,0,1,-1,1,/,
COc1ccccc1N1C(=O)C2C(C(=O)c3ccccc3)=NN(c3ccccc3)C2C1=O (stereo not drawn),-1,1,0,-1,2,0,/,
COc1ccc(-c2c(C#N)c(SCC(=O)Nc3ccccc3)nc3c2CCCC3)cc1,45*,2,-1,-1,0,0,29*,
Cc1cc2oc(C(=O)Nc3ccc(S(=O)(=O)Nc4ncccn4)cc3)c(C)c2cc1Cl,22*,-1,-1,0,-2,1,-4,
COc1ccc(Cn2cc(CN3[C@H](C)COc4cc(Br)ccc4S3(=O)=O)nn2)cc1,4,-2,-1,/,-2,-1,/,
Cc1cc(-c2csc3nc[nH]c(=S)c23)cc(C)c1C,61*,-1,-1,0,0,-1,62*,RORg counter=>40
CCCCCCc1ccc(NC(=O)[C@@H]2CC=C[C@@H]3CCN(Cc4ccccc4)C(=O)[C@@H]32)cc1,0,-2,-1,/,2,/,/,
O=c1[nH]c(CSc2ncnc3sc(-c4ccccc4)cc23)nc2ccccc12,39*,0,-1,1,-2,1,4,
CCCNC(=O)c1nn2c(C(F)(F)F)cc(-c3ccccc3)nc2c1Br,28*,-1,-2,0,-2,0,21*,
CCN(CC)c1ccc(/C=C(/C#N)c2nc3ccccc3[nH]2)c(OC(C)C)c1,39*,0,-1,0,0,0,46*,RORg counter=>40
C#CCOCCOCCOCCNc1nc(N2CCOCC2)nc(N2CCN(C(=O)[C@H](CCC(=O)O)n3cc(C(N)CC(C)C)nn3)CC2)n1 (stereo partly drawn),-2,2,0,/,7,/,/,
O=C(c1ccc(F)cc1)c1ccc(-c2ccc(F)cc2)nc1,28*,0,-1,1,1,0,12,
CC(=O)Oc1ccc2oc(/C=C/N(C)C)c([N+](=O)[O-])c2c1,25*,1,-1,0,2,0,43*,RORg counter=>40
CCCC[C@H]1C2CC(OC(=O)Nc3cccc(Cl)c3)C(C2)[C@H]2CCCCN21 (stereo partly drawn),0,0,-2,/,2,0,/,
CCOC(=O)c1c(NC(=O)c2cccs2)sc(CC)c1-c1cccs1,4,-2,-1,0,2,-1,/,
C[C@@H]1CCCCO[C@H](CN(C)C(=O)C2CCCCC2)[C@@H](C)CN([C@H](C)CO)C(=O)c2cc(NS(=O)(=O)c3cccs3)ccc2O1,1,-2,-1,/,0,-1,/,
SMILES,NR1D1 modulator,hcDAF12 agonist,ssDAF-12 act,DAX1 inh-1,hgDAF12 agonist,DAX1 inh-2,Rev-erbA confirm,others
Cc1nc(N2CCN(c3ccccn3)CC2)c2c(C)c(C(=O)N3CCN(c4cccc(Cl)c4)CC3)sc2n1,73*,-3,-1,0,2,-1,50*,RORg counter=>40
COC(=O)C1CN(Cc2ccc(OC)cc2)CCS(=O)(=O)N1Cc1cn(Cc2ccc(C)cc2)nn1 (stereo not drawn),8,-1,-1,/,1,-1,/,
O=C(CSC1=Nc2ccccc2C2CC=NN12)Nc1ccc(F)c(F)c1F (stereo not drawn),18*,2,0,1,0,1,6,
O=c1oc(C2(O)CCCCC2)cc2ccccc12,8,0,-1,-1,2,-1,/,
CN1C(=O)c2cccc3c(N(C)C)ccc(c23)C1=O,27*,-1,0,0,0,0,29*,
O=C(OCCN1C(=O)c2cccc3c(N4CCOCC4)ccc(c23)C1=O)c1ccc(Cl)cc1Cl,260*,0,-1,-2,1,-2,206*,RORg counter=4.5*
O/N=C/c1cc(Br)cc(Br)c1OCc1ccccc1,-2,-2,-2,-1,-4,0,/,
CN(C(=O)[C@H]1O[C@@H](n2cnc(C(N)=O)n2)[C@H](O)[C@@H]1O)c1ccccc1,-6,-1,-1,/,0,0,/,
COc1ccc2[nH]c3c(c2c1)CCN[C@]31C(=O)Nc2ccccc21,-10,0,0,/,2,-1,/,
Cc1cccc(-n2c(SCN3C(=O)c4ccccc4C3=O)nc3ccccc3c2=O)c1,17,-1,0,/,1,0,/,
CCOc1cccc(C=NNC(=O)C(=O)Nc2cccc(C(F)(F)F)c2)c1O,-2,-2,-2,/,-3,0,/,
N#Cc1c(N)nc(SCC(=O)NC2CCCCC2)c(C#N)c1-c1ccc(Cl)cc1,24*,-2,-2,2,-2,0,25*,
CCN(c1ccccc1)S(=O)(=O)c1ccc(C(=O)Nc2ccc(C)cn2)cc1,2,0,-1,0,-1,2,/,
O=C(Cc1ccc(Cl)cc1)Nc1nc2ccccc2[nH]1,2,5,-1,0,0,0,/,
O=C(CCN1C(=O)/C(=C/c2ccccc2)SC1=S)NNC(=O)c1cccnc1,-2,1,-1,0,4,1,/,
O=C(CSc1nc2ccccc2nc1N1CCOCC1)N1CCN(c2cccc(C(F)(F)F)c2)CC1,-3,-5,-2,/,9,-2,/,
